# Data published in PubChem BioAssay (NCATS).
# Results filed as inconclusive are left out. Where a call stands in place of a potency, no number is given. Values without a mark were called inactive. The source made the active and inactive calls. The call rests on the fitted dose curve; in most records, active means well fitted curve in the direction sought with a large enough effect; inconclusive means small, poorly fitted or top-dose-only effect, or another doubt; inactive means no such curve, though single readings can be large; an effect the other way counts as inactive or inconclusive.
# Key:
# [1] = Quantitative High-Throughput drug screen in 47 multiple myeloma cell lines against the NCATS MIPE library collection: FR4_PLB cell viability assay (AID 1918924; further: nearly all actives have a fitted effect of over 35% in size; further: potency means the concentration at half of the fitted maximal effect)
# Summary of the method: (§1)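 Luminescent ATP measurement with CellTiter-Glo gives viability, scaled between DMSO-only wells (100%) and media-only wells (0%). Cells, 500 per well, faced library compounds for 48 hours at 37C.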
# [2] = Quantitative High-Throughput drug screen in 47 multiple myeloma cell lines against the NCATS MIPE library collection: Delta47_JCRB cell viability assay (AID 1918925; further: nearly all actives have a fitted effect of over 45% in size; further: potency means the concentration at half of the fitted maximal effect)
# Summary of the method: (§2)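 Viability readout: CellTiter-Glo luminescence following 5 min room-temperature incubation with reagent. Prior exposure: 48 h, 37C, humidified 5% CO2, 500 cells per well.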
# [3] = Quantitative High-Throughput drug screen in 47 multiple myeloma cell lines against the NCATS MIPE library collection: EJM_DSMZ cell viability assay (AID 1918926; further: nearly all actives have a fitted effect of over 30% in size; further: potency means the concentration at half of the fitted maximal effect)
# Summary of the method: as §2
# [4] = Quantitative High-Throughput drug screen in 47 multiple myeloma cell lines against the NCATS MIPE library collection: ARP1_JJKsccF8 cell viability assay (AID 1918928; further: nearly all actives have a fitted effect of over 40% in size; further: potency means the concentration at half of the fitted maximal effect)
# Summary of the method: (§3)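 Here, 48 h treatment with MIPE 4.0 agents at 37 °C preceded an ATP luminescence read. Plating density was 500 cells per well.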
# [5] = Quantitative High-Throughput drug screen in 47 multiple myeloma cell lines against the NCATS MIPE library collection: Karpas620_DSMZ cell viability assay (AID 1918959); further: nearly all actives have a fitted effect of over 30% in size
# Summary of the method: as §1
# [6] = Quantitative High-Throughput drug screen in 47 multiple myeloma cell lines against the NCATS MIPE library collection: KMM1_JCRB cell viability assay (AID 1918960); further: nearly all actives have a fitted effect of over 30% in size; further: potency means the concentration at half of the fitted maximal effect
# Summary of the method: as §3
# [7] = Quantitative High-Throughput drug screen in 47 multiple myeloma cell lines against the NCATS MIPE library collection: JIM3_ECACC cell viability assay (AID 1918963; further: nearly all actives have a fitted effect of over 35% in size; further: potency means the concentration at half of the fitted maximal effect)
# Summary of the method: as §1
# [8] = Quantitative High-Throughput drug screen in 47 multiple myeloma cell lines against the NCATS MIPE library collection: JIM1_ECACC cell viability assay (AID 1918964; further: potency means the concentration at half of the fitted maximal effect)
# Summary of the method: as §2
# [9] = Quantitative High-Throughput drug screen in 47 multiple myeloma cell lines against the NCATS MIPE library collection: JJN3_DSMZ cell viability assay (AID 1918966; further: nearly all actives have a fitted effect of over 50% in size; further: potency means the concentration at half of the fitted maximal effect)
# Summary of the method: as §2
# [10] = Quantitative High-Throughput drug screen in 47 multiple myeloma cell lines against the NCATS MIPE library collection: Karpas25_ECACC cell viability assay (AID 1918968; further: nearly all actives have a fitted effect of over 35% in size; further: potency means the concentration at half of the fitted maximal effect)
# Summary of the method: as §2
# [11] = Quantitative High-Throughput drug screen in 47 multiple myeloma cell lines against the NCATS MIPE library collection: KMS27_JCRB cell viability assay (AID 1918970); details: KMS27 myeloma cells, CellTiter-Glo ATP viability, 48 h; viability (% of DMSO): at 45.8 µM (top of the series); further: nearly all actives have a fitted effect of over 30% in size; further: potency means the concentration at half of the fitted maximal effect
# Summary of the method: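 ATP-based viability (CellTiter-Glo luminescence) is measured in cells treated 48 h with approved and investigational drugs at 37 °C. Controls are DMSO-only wells for full viability and media-only wells for none.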
# [12] = Quantitative High-Throughput drug screen in 47 multiple myeloma cell lines against the NCATS MIPE library collection: AMO1_DSMZ cell viability assay (AID 1918927; further: nearly all actives have a fitted effect of over 30% in size; further: potency means the concentration at half of the fitted maximal effect)
# Summary of the method: as §2
# [13] = Quantitative High-Throughput drug screen in 47 multiple myeloma cell lines against the NCATS MIPE library collection: ARD_JJKsccE7 cell viability assay (AID 1918929; further: potency means the concentration at half of the fitted maximal effect)
# Summary of the method: as §2
# [14] = Quantitative High-Throughput drug screen in 47 multiple myeloma cell lines against the NCATS MIPE library collection: Karpas417_ECACC cell viability assay (AID 1918961); details: Karpas417 myeloma viability, CellTiter-Glo ATP luminescence, 48 h; viability (% of DMSO): at 45.8 µM (top of the series); further: potency means the concentration at half of the fitted maximal effect
# Summary of the method: (§4)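 Steps: seed 500 cells per well; pin-transfer MIPE 4.0 library; incubate 48 h at 37C, 5% CO2, humidified; add CellTiter-Glo, 5 min room temperature; read luminescence.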
# [15] = Quantitative High-Throughput drug screen in 47 multiple myeloma cell lines against the NCATS MIPE library collection: INA6_PLB cell viability assay (AID 1918965; further: nearly all actives have a fitted effect of over 55% in size; further: potency means the concentration at half of the fitted maximal effect)
# Summary of the method: as §4
# [16] = Quantitative High-Throughput drug screen in 47 multiple myeloma cell lines against the NCATS MIPE library collection: H1112_PLB cell viability assay (AID 1918967; further: nearly all actives have a fitted effect of over 30% in size; further: potency means the concentration at half of the fitted maximal effect)
# Summary of the method: as §2
# [17] = Quantitative High-Throughput drug screen in 47 multiple myeloma cell lines against the NCATS MIPE library collection: KHM11_PLB cell viability assay (AID 1918962); further: nearly all actives have a fitted effect of over 35% in size; further: potency means the concentration at half of the fitted maximal effect
# Summary of the method: as §1
# [18] = Quantitative High-Throughput drug screen in 47 multiple myeloma cell lines against the NCATS MIPE library collection: KMS12BM_JCRB cell viability assay (AID 1918971); further: nearly all actives have a fitted effect of over 35% in size; further: potency means the concentration at half of the fitted maximal effect
# Summary of the method: as §4
SMILES,Potency [1],Potency [2],Potency [3],Potency [4],Potency [5],Potency [6],Potency [7],Potency [8],Potency [9],Potency [10],Potency [11],Potency [12],Potency [13],viability (% of DMSO) [14],Potency [15],Potency [16],Potency [17],Potency [18],Potency [14]
CC[C@H]1OC(=O)[C@H](C)[C@@H](O[C@H]2C[C@@](C)(OC)[C@@H](O)[C@H](C)O2)[C@H](C)[C@@H](O[C@@H]2O[C@H](C)C[C@H](N(C)C)[C@H]2O)[C@](C)(O)C[C@H](C)C(=NOCOCCOC)[C@H](C)[C@@H](O)[C@]1(C)O,inactive,inactive,inactive,inactive,inactive,inactive,inactive,inactive,13.2 µM (active),inactive,inactive,,,,,,,,
CC(=O)O[C@]1(C(C)=O)CC[C@H]2[C@@H]3C=C(Cl)C4=CC(=O)[C@@H]5C[C@H]5[C@]4(C)[C@@H]3CC[C@@]21C,inactive,8.33 µM (active),11.8 µM (active),,,18.7 µM (active),23.5 µM (active),,,9.35 µM (active),18.7 µM (active),10.5 µM (active),23.5 µM (active),112% (active),14.8 µM (active),9.35 µM (active),,,
CN1CCN2c3ncccc3Cc3ccccc3C2C1 (stereo unspecified),inactive,inactive,inactive,inactive,inactive,inactive,inactive,,,,1.05 µM (active),inactive,,,inactive,inactive,inactive,,
COc1c(C)c2c(c(O)c1CC=C(C)CCC(=O)OCCN1CCOCC1)C(=O)OC2,5.26 µM (active),inactive,inactive,,,,,,,4.18 µM (active),2.09 µM (active),0.372 µM (active),1.18 µM (active),,1.87 µM (active),3.32 µM (active),,4.18 µM (active),
CC(NCCc1ccc(O)cc1)C(O)c1ccc(O)cc1 (stereo unspecified),inactive,inactive,,inactive,inactive,0.132 µM (active),inactive,inactive,inactive,,inactive,inactive,inactive,,inactive,inactive,inactive,inactive,inactive
CC(C)CN(C[C@@H](O)[C@H](Cc1ccccc1)NC(=O)O[C@H]1CO[C@H]2OCC[C@H]21)S(=O)(=O)c1ccc(N)cc1,inactive,1.48 µM (active),5.9 µM (active),,inactive,inactive,13.2 µM (active),inactive,,3.72 µM (active),,inactive,,,,2.09 µM (active),,20.9 µM (active),
O=C(O)C1=NC(C(=O)O)CC(C=CN2c3cc(O)c(OC4OC(CO)C(O)C(O)C4O)cc3CC2C(=O)O)=C1 (stereo unspecified),inactive,inactive,inactive,,inactive,inactive,inactive,inactive,,inactive,inactive,,,,inactive,,,,inactive
COc1cc([C@H]2Oc3cc([C@H]4Oc5cc(O)cc(O)c5C(=O)[C@H]4O)ccc3O[C@H]2CO)ccc1O,18.7 µM (active),13.2 µM (active),14.8 µM (active),16.6 µM (active),inactive,inactive,16.6 µM (active),inactive,,,inactive,,inactive,,13.2 µM (active),,,10.5 µM (active),
CNC1[C@H](O)C(O[C@@H]2C(O)C(O[C@H]3O[C@H]([C@@H](C)NC)CC[C@H]3N)[C@@H](N)C[C@H]2N)OC[C@]1(C)O (stereo partly specified),inactive,inactive,inactive,inactive,,inactive,inactive,,,inactive,inactive,inactive,inactive,,inactive,inactive,,inactive,
CCC(C)SSc1ncc[nH]1 (stereo unspecified),16.6 µM (active),10.5 µM (active),13.2 µM (active),9.35 µM (active),,3.32 µM (active),14.8 µM (active),5.9 µM (active),,4.18 µM (active),10.5 µM (active),9.35 µM (active),,,4.69 µM (active),5.26 µM (active),13.2 µM (active),13.2 µM (active),2.35 µM (active)
CC=C1C2C=C(C)CC1(N)c1ccc(=O)[nH]c1C2 (stereo unspecified),inactive,inactive,inactive,,inactive,inactive,inactive,,inactive,inactive,inactive,inactive,,,,,inactive,,
CC1(C)C(N(O)C(=O)Nc2ccc(Cl)cc2)N(c2ccc(Cl)cc2)C(=O)N1CC(=O)NN=CC=Cc1ccc([N+](=O)[O-])o1 (stereo unspecified),13.2 µM (active),7.43 µM (active),16.6 µM (active),7.43 µM (active),inactive,inactive,14.8 µM (active),,4.18 µM (active),8.33 µM (active),inactive,inactive,,,7.43 µM (active),9.35 µM (active),11.8 µM (active),8.33 µM (active),
C[C@]12CCC3=C4CCC(=O)C=C4CC[C@@H]3[C@H]1CC[C@@]2(O)CC#N,inactive,inactive,inactive,inactive,,,inactive,,,,inactive,,,,,,inactive,,
